Source: PubChem (National Center for Advancing Translational Sciences (NCATS))
3T3 cytotox = kills NIH 3T3 cells; NIH 3T3 viability, CellTiter-Glo ATP luminescence, 48-72 h; 94,000 compounds, 4.3% hits; AID 1345082; Potency, µM (top dose mostly 96.7 µM), most hits filed as inhibitors; also: nearly all actives have a fitted effect of over 55% in size
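Viability of NIH 3T3 cells after 48 or 72 hr compound treatment at 37 °C was assessed by CellTiter-Glo, with luminescence imaged following a 10 min room-temperature step.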
HEK293 tox = cytotoxic compounds in HEK 293 cells; HEK 293 viability, ATP luminescence (CellTiter-Glo), 48-72 h; Potency, µM (top dose mostly 115 µM), usual class: inhibitors; 94,000 compounds, 6.6% hits; AID 1345083; also: nearly all actives have a fitted effect of over 60% in size
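Cells seeded first (HEK 293, 250 cells/well), then compound added by pintool. Incubation ran 48 or 72 hr at 37 degree Celsius. CellTiter-Glo was added and luminescence imaged after 10 min at room temperature.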
hNpr1 antagonist = blocks ANP-stimulated signaling of human Npr1 receptor | HEK293 hNpr1 GloSensor cGMP, ANP-stimulated luminescence | Potency, µM (series often up to 46.3 µM), actives largely listed as inhibitors | AID 1347048 | 76,000 compounds, 1.6% hits; calls by dose curve; also: nearly all actives have a fitted effect of over 60% in size
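Compound pre-incubated 30 min at room temperature on GloSensor-loaded HEK293 cells stably carrying hNpr1 and the pGS-40F cGMP biosensor. Stimulation uses hNppA at 0.1 nM final; luminescence is taken at baseline and 20 min post-agonist.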
GPT2 inh = inhibitors of human GPT2 alanine aminotransferase; Q8TD30; AID 1671188; Potency, µM (titrated, usually from 57.7 µM), most hits filed as inhibitors; 100,000 compounds, 0.25% hits; Recombinant GPT2, coupled pyruvate oxidase/HRP Amplex Red fluorescence; also: nearly all actives have a fitted effect of over 60% in size
Target sequence (Q8TD30 whole entry, looked up): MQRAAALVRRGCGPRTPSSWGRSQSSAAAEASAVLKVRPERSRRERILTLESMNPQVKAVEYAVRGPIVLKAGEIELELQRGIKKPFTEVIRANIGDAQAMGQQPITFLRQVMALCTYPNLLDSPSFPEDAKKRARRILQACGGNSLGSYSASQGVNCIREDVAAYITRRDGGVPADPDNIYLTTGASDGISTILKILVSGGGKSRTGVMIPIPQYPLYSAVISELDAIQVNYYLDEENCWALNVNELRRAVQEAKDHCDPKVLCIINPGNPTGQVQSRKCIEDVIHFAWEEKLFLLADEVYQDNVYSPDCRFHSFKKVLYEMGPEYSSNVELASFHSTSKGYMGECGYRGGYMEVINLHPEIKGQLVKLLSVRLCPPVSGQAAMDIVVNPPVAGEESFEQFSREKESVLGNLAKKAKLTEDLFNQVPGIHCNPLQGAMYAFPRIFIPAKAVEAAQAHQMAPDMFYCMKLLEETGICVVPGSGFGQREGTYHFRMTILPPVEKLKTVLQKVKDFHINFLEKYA
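Recombinant GPT2 (10ng/uL) with 250uM a-KG and 2mM L-alanine, 30 min at room temperature, in HEPES pH 7.5 buffer. Pyruvate detected by pyruvate oxidase/HRP/Amplex Red fluorescence after 30 min in the dark; AOA (50uM) as positive control.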
FLuc inh = Photinus pyralis luciferase inhibition | P08659 | purified P. pyralis luciferase, luminescence, biochemical | Potency, µM (series often up to 115 µM), usual class: inhibitors | 76,000 compounds, 2.5% hits | AID 1347043; also: nearly all actives have a fitted effect of over 65% in size
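Inhibitors were tested against purified firefly luciferase in a biochemical, low-substrate format (both substrates at 10uM) and luminescence measured with a CCD imager.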
A number is an active result; 0 = inactive; ? = inconclusive; - = no result given; [ ] = another dose, or the depositor's remark. Sampled rows, rich in hits. Any-hit rate of the full collection: about 10%. Unless noted, calls follow the shape of the dose curve; as a rule, active = well fitted curve in the direction sought with a large enough effect; inconclusive = small, poorly fitted or top-dose-only effect, or another doubt; inactive = no such curve, though single readings can be large; an effect the other way counts as inactive or inconclusive.

SMILES	3T3 cytotox	HEK293 tox	hNpr1 antagonist	GPT2 inh	FLuc inh
COc1ccccc1Nc1ccnc(N2CCN(C(=O)c3ccc(F)cc3)CC2)n1	22µM	50µM	-	0	-
Cc1noc(C)c1-c1cc(-c2ccc3c(c2)C(=O)NC3)cn2cncc12	12.6µM	0	0	0	0
Cn1c2c(cc(C(=O)N3CC[C@](C)(O)[C@@H](O)C3)c1=O)CCCC2	0	0	0	0	0
O=C(NCc1ccccc1F)C1CCCN1C(=O)c1cccc(-c2ccccn2)c1 (configuration not stated)	0	0	-	0	-
CCN(CC)C(=O)CCc1c(C)nn(-c2ccccc2C)c1Oc1cccc(F)c1	?	39.8µM	0	0	0
Cc1cccc(-c2cccc(CN3CCCC(C(=O)NCC(F)F)C3)c2)c1 (configuration not stated)	?	?	-	0	-
CCNC(=O)C1(CCO)CCN(Cc2ccccc2)C1 (configuration not stated)	0	0	0	0	0
CC(C)NC(=O)N1CC[C@@H](CC(=O)O)[C@@H](CC2=NCCc3cc(F)ccc32)C1	0	0	0	0	0
Cn1ncc2c(C(=O)NCCCc3ccccc3)cc(-c3ccc([S+](C)(=O)[O-])cc3)nc21	?	50µM	-	0	-
COc1ncccc1-c1csc(CN2CCCC(C)(NC(C)=O)C2)c1 (configuration not stated)	?	?	0	0	0
CCOc1cc(C(=O)NC2CCN(c3cc(-c4ccccc4)[nH]n3)C2)cc(OCC)c1OCC (configuration not stated)	?	?	0	0	0
CC1=C[C@@H](CNC(=O)CN(C)C)[C@H](C(C)C)C[C@H]1Cc1nnc(-c2ccccc2F)o1	32µM	?	0	0	0
O=C(NCC(F)(F)F)c1cc(-c2cc(Cl)cc(Cl)c2)c2cccn2n1	?	40µM	-	0	-
Fc1ccc(-c2ccc3ncc(Nc4ccnc(N5CCOCC5)c4)n3n2)cc1	8.9µM	32µM	?	0	0
COCCNc1ncc(-c2ccnc(C)c2)c2c1OCC2	?	?	0	0	0
COC(=O)[C@@H]1Cc2c([nH]c3ccccc23)[C@H]2C[C@@H](NCCNC(C)=O)C[C@@H](c3ccccc3F)N21	79µM	?	0	0	?
Cc1ccccc1-c1nc(Cn2ccnc2C(C)C)c(C)o1	?	28µM	?	0	0
Cn1cc(-c2cn(C)c(=O)n3cc(COc4ccc(Cl)cc4)nc23)cn1	?	71µM	0	?	?
CCOc1cccc(CN2CCC3(CC2)Cc2ccccc2CNC3=O)c1	0	0	-	0	-
CN(C)c1ccc(C(=O)NCC2CCN(c3cc(-c4ccccc4)[nH]n3)CC2)cc1	?	?	0	0	?
CNC(C)c1ccc(Oc2ccccc2)cc1 (configuration not stated)	79µM	100µM	-	0	-
O=C(Cc1cccnc1)N1CCCC(c2ccccc2)(c2ccccc2)C1	0	45µM	0	0[11.5 µM]	0
COc1ccc(CC(=O)NC2CCN(c3nccc(Nc4ccccc4F)n3)CC2)cc1	45µM	?	-	0	-
O=C(NCc1ccccn1)C1CCN(C(=O)c2ncn3c2COC(c2ccc(Cl)cc2)C3)CC1 (configuration not stated)	0	0	0	0	31.6µM
O=C(NC1CCN(c2nccc(Nc3ccccc3F)n2)CC1)c1ccc(F)cc1	35.5µM	?	-	0	-
SMILES	3T3 cytotox	HEK293 tox	hNpr1 antagonist	GPT2 inh	FLuc inh
Cc1cccc(OCC(=O)c2ccc3c(c2)N(CC(=O)N(C)Cc2ccccc2)C(=O)CO3)c1	?	22µM	0	0	0
COc1cccc(CN2C[C@H]3[C@H](C2)[S+](=O)([O-])C(C)(C)C(=O)N3CCOc2ccccc2)c1	0	?	0	0	0
CS(=O)(=O)N(C1CCOCC1)C1CCN(S(=O)(=O)Cc2ccccc2)CC1	0	0	0	0	0
C=C(C(=O)O)C1CC(O)C2(C)CCCC(=C)C2C1 (configuration not stated)	-	-	-	0	-
COc1ccc(-c2ccc3c(n2)CN(Cc2ccccc2F)C(=O)CO3)cc1OC	25µM	50µM	0	0	0
Cc1nn(-c2ccccc2)c2c1C(C1CC1)N(C1CN(C(=O)c3cccc(Cl)c3)C1)C2=O (configuration not stated)	0	0	-	-	-
CN1Cc2ccc(NCc3ccccc3)nc2C(C)(C(=O)NCCOc2ccccc2)C1 (configuration not stated)	?	?	?	0	63µM
C/C=C/c1ccc2c(c1)[C@@H](C)[C@H](c1ccc(O)cc1)O2	-	-	-	0	-
O=C(NCCN1CCOCC1)c1ccc(-c2ccc(N3CCCCC3)nc2)cc1	?	?	0	0	31.6µM
CCCOC1CCCN(C(=O)c2ccc3nc(-c4ccc(F)cc4)cn3c2)C1 (configuration not stated)	0	25.1µM	0	0	0
Cc1ccc(S(=O)(=O)N2CCCC(Cn3c(C4CC4)nc4cccnc43)C2)cc1F (configuration not stated)	0	?	0	0	0
COc1ccc(NC(=O)c2ccc(-c3ccc(-c4nnc(C)o4)cc3C)cc2)cc1N1CCN(C)CC1	-	-	-	0	-
Cc1nn2c(c1-c1ccccc1C(C)C)N(Cc1ccc(F)cc1)CCC2	28µM	50µM	0	0	0
COc1ccc(-c2ccc(C(=O)NCc3cccc(F)c3)cc2)nn1	0	?	-	-	-
CCOc1ccccc1NC(=O)c1cc2c(N3CCSCC3)nc(C)cn2n1	?	35µM	0	0	0
O=C(NCC(F)(F)F)C1CCCN(Cc2cccc(-c3ccc(F)cc3F)c2)C1 (configuration not stated)	?	?	-	0	-
O=[N+]([O-])c1cccc(-c2noc([C@@H]3C[C@@H](O)CN3C3CCOCC3)n2)c1	?	0	0	0	0
COc1ccc(-c2cc(N3CCCN(C(=O)CCCc4ccccc4)CC3)n[nH]2)cc1	?	?	0	?	0
CCn1ccnc1CN1CCCC1C(=O)Nc1ccc(-c2cccc(F)c2)cc1 (configuration not stated)	?	35µM	0	0	0
